Assay outcomes as filed in PubChem BioAssay.
Rows were chosen to be rich in hits. Some 19% of all compounds tested hit in one or more screens of this group.
DT40 TDP1 no CPT: qHTS for Inhibitors of human tyrosyl-DNA phosphodiesterase 1 (TDP1): qHTS in cells in absence of CPT. DT40 Tdp1-/- hTDP1 cells, no CPT, ATP luminescence, 48 h. Potency, µM (series often up to 46.2 µM), for inactives: top-dose activity change, negative = growth inhibition, usual class: inhibitors. 420,000 compounds, 15% hits. AID 686978, 2013; also: potency is read from the fitted curve at half-maximal effect; nearly all actives have a fitted effect of over 55% in size
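A cellular qHTS used chicken DT40 cells lacking endogenous Tdp1 but carrying stably transfected human TDP1. Compounds were applied without camptothecin, and cell growth kinetics were judged by ATP-dependent luminescence after ≥48 hr.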
ELG1 DNA repair: qHTS screen for small molecules that inhibit ELG1-dependent DNA repair in human embryonic kidney (HEK293T) cells expressing luciferase-tagged ELG1 | Potency, µM (top dose mostly 46.1 µM), for the others: top-dose activity change, negative = inhibition, hits mostly inhibitors | HEK293T ELG1-luciferase reporter, luminescence, 16 h; DNA damage induced by 5-fluorouridine | AID 504467, 2011 | 330,000 compounds, 2.3% hits; also: potency is read from the fitted curve at half-maximal effect; nearly all actives have a fitted effect of over 55% in size
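DMSO vehicle served as the neutral condition. Each well held 2,000 cells given 5-fluorouridine plus compound; after 16 hr at 37 °C/5% CO2, ONE-Glo was added and luciferase measured 30 min later.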
DT40 TDP1 CPT: qHTS for Inhibitors of human tyrosyl-DNA phosphodiesterase 1 (TDP1): qHTS in cells in presence of CPT; chicken DT40 Tdp1-/-;hTDP1 cells + 20 nM CPT, ATP luminescence, 48 h; AID 686979, 2013; Potency, µM (highest dose often 46.2 µM), for inactives: at the top dose activity change, negative = growth inhibition, actives largely listed as inhibitors; 420,000 compounds, 12% hits; also: potency is read from the fitted curve at half-maximal effect; nearly all actives have a fitted effect of over 55% in size
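Chicken DT40 Tdp1-/- cells stably complemented with human TDP1 were seeded at 400 cells/well in medium containing 20 nM camptothecin, exposed to pin-transferred compounds, and grown at 37 °C for at least 48 hr. Viability was read as ATP luminescence.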
Giardia kill: Small Molecules that selectively kill Giardia lamblia: qHTS; Giardia lamblia trophozoite viability; activity change, % at 7.66 µM, hits read low; 340,000 compounds, 0.15% hits; AID 540267, 2011; in the data active = activity change below about -80%; inconclusive = between about -30% and that limit;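 also: parasites exposed to compound for two days anaerobically before the ATP read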
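Viability, read as ATP luminescence: trophozoites at 100 cells/well, compound added, 48 hrs anaerobic at 37 deg C, then 15-30 min room-temperature development before reading.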
TDP1 inh: qHTS Assay for Inhibitors of Tyrosyl-DNA Phosphodiesterase (TDP1); Tyrosyl-DNA phosphodiesterase 1 (Homo sapiens), Q9NUW8; recombinant TDP1, AlphaScreen DNA substrate cleavage; Potency, µM (highest dose often 130 µM), inactives show at the top dose activity change, negative = inhibition, actives largely listed as inhibitors; 350,000 compounds, 0.28% hits; AID 485290, 2010; also: potency is read from the fitted curve at half-maximal effect; nearly all actives have a fitted effect of over 40% in size
Target sequence (Q9NUW8 whole entry, looked up): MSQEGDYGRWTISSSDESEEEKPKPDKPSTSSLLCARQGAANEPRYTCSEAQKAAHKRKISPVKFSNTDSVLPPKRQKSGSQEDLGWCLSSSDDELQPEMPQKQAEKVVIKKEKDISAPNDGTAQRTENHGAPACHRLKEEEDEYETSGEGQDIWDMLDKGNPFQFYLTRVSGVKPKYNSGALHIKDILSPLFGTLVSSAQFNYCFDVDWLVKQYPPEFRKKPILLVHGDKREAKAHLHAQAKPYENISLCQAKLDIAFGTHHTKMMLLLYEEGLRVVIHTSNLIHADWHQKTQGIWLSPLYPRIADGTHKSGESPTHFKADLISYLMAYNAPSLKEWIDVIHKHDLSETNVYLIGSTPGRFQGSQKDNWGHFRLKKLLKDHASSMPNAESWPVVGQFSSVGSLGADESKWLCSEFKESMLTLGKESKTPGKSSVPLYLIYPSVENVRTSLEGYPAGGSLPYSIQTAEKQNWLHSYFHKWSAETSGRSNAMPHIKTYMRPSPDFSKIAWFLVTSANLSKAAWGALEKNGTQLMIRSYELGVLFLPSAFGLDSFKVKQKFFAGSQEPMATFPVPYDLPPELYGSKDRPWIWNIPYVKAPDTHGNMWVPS
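Signal: AlphaScreen proximity between streptavidin donor and anti-FITC acceptor beads on intact substrate. Reaction: Tdp1 1 nM, substrate 15 nM final, 5 min RT after 15 min compound preincubation.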
IL-1B inflam inh: qHTS for Inhibitors of Inflammasome Signaling: IL-1-beta AlphaLISA Primary Screen; THP-1 LPS/ATP IL-1B secretion, AlphaLISA, 16 h; hits give low values; activity change, % at 57.5 µM; 360,000 compounds, 4.7% hits; AID 743279, 2014; in the data active = activity change below about -50%; inconclusive = mostly about -30% to -49%
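THP-1 cells pretreated 1 hr with compounds (up to 57.5 uM final), then stimulated with LPS (250 ng/mL final) plus ATP (1.25 mM final); secreted IL-1B measured by AlphaLISA after 16 hr, decreased signal indicating inhibition.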
Active calls of the source: *; ? = inconclusive; . = not tested or not shown; [ ] = remark or other dose. Unless noted, calls follow the shape of the dose curve; as a rule, active = well fitted curve in the direction sought with a large enough effect; inconclusive = small, poorly fitted or top-dose-only effect, or another doubt; inactive = no such curve, though single readings can be large; an effect the other way counts as inactive or inconclusive. % is scaled to controls: 0 for no effect and ±100 for the full control effect.

SMILES | DT40 TDP1 no CPT | ELG1 DNA repair | DT40 TDP1 CPT | Giardia kill | TDP1 inh | IL-1B inflam inh
CC(=O)c1sc(NC(=O)COc2ccc(C)c(C)c2)nc1C | -20% | 0% | -25% | -19 | -3% | -2
C=CCSc1nc2ccccc2n1C(=O)/C=C/c1ccc(OC)c(OC)c1 | 3.5µM* | ? | 5µM* | 3 | 0% | -102*
O=C1C=CC(O)C2(CO)OC12 (centres undefined) | 5.8µM* | . | 16µM* | . | . | -90*
COc1cc(C(O)c2nc(-c3ccc(N(C)C)cc3)cs2)ccc1F (centres undefined) | 23µM* | . | 16µM* | . | . | -62*
O=C(NCC1CCN(C(=O)c2ccc([N+](=O)[O-])cc2)CC1)C(=O)Nc1ccccc1 | 21µM* | ? | ? | 1 | 2% | 20
CSc1nsc(SCC(=O)Nc2ccccc2F)n1 | -17% | ? | 11% | ? | . | 13
C/C=C/c1ccc(OCCCCN2CC(C)CC(C)C2)c(OC)c1 (centres undefined) | ? | 5% | ? | 5 | 8% | -70*
Cc1ccccc1N(C(=O)c1snc(C(N)=O)c1N)C(C(=O)NC1CCCCC1)c1ccc(O)cc1 (centres undefined) | ? | ? | ? | 11 | 2% | 0
O=C(O)CC1CCC(=C(Cl)Cl)C1 (centres undefined) | 2.9µM* | ? | 1µM* | -1 | . | -74*
COc1ccccc1N1CCN(CC(O)COc2ccc3c(c2)CCC3)CC1 (centres undefined) | ? | ? | 16µM* | -20 | 4% | -64*
COC(=O)C1=C[C@@H](C(=O)OC)C2C3=C(C(=O)[C@]2(C)NC(=O)c2ccccc2)[C@H](C)n2c(=O)n(-c4ccccc4)c(=O)n2[C@@H]3C1 (some centres undefined) | . | . | . | 14 | 6% | .
O=C(c1cccc(C(F)(F)F)c1)c1c[nH]c(C(=O)NCC2CCCO2)c1 (centres undefined) | ? | ? | -20% | 7 | 3% | -11
O=C(NC1CC1)C1CC(=O)N(c2ccc(F)cc2)C1 (centres undefined) | 3% | -1% | 0% | 8 | . | 2
CCCCN(CCCC)C(=O)C1CCN(S(=O)(=O)c2cccc3nsnc23)CC1 | 26µM* | . | 16µM* | . | 5% | .
COc1ccc(C2N(c3ccc(Cl)cc3)N=C(C(C)=O)N(C)N2C(C)=O)cc1 (centres undefined) | ? | ? | -14% | -10 | 8% | -58*
COc1ccc(N(C)S(=O)(=O)c2ccc(Cl)c(C(=O)NNC(=O)c3ccccc3O)c2)cc1 | -25% | -9% | 1% | -5 | 5% | 35
Cc1nc2c(c(C)c1CCC(=O)N1CCN(c3ccccc3)CC1)c(=O)n(C)c(=O)n2C | -28% | . | -3% | . | 5% | .
Cc1ccc(NC(=O)C(Nc2cccc(C)c2)c2ccccc2)cc1 (centres undefined) | 18µM* | 5% | ? | 2 | 5% | -15
CCN(C[C@H]1N[C@@](C)(C(=O)OC)[C@H]2C(=O)N(C)C(=O)[C@@H]12)C(=O)Nc1ccc(C(F)(F)F)cc1 | -5% | 18% | -2% | 27 | 1% | 0
CCOC(=O)CNC(=O)CSc1ncnc2c1cnn2-c1ccc(Cl)cc1 | -24% | -4% | -14% | 18 | 8% | -4
Cc1cc(C)c(OCC(=O)Nc2ccccn2)c([N+](=O)[O-])c1 | -26% | ? | -23% | 2 | 1% | -16
COCCn1c(C)cc(C(=O)CSc2ccc(NC(C)=O)cc2)c1C | -16% | ? | -16% | 9 | -1% | -2
CCn1c(C)c(C(C)=O)c(N2CCN(C(c3ccccc3)c3ccccc3)CC2)nc1=S | 6.5µM* | ? | 9.2µM* | 14 | -3% | -185*
OC(COCc1ccc2c(c1)OCO2)CN1CCC(Cc2ccccc2)CC1 (centres undefined) | ? | -9% | ? | 26 | 3% | -71*
CCC[C@@H]1C[C@@]1(CCC)C(NC(=O)OCc1ccccc1)c1ccc(-c2ccccc2)cc1 (some centres undefined) | . | . | . | . | -3% | .
SMILES | DT40 TDP1 no CPT | ELG1 DNA repair | DT40 TDP1 CPT | Giardia kill | TDP1 inh | IL-1B inflam inh
CCCCOc1ccc(CSC2=NCCN2)cc1[N+](=O)[O-] | 21µM* | 15% | 18µM* | ? | 3% | -99*
Cc1nn(C2CCS(=O)(=O)C2)c(C)c1CN(C)C(=O)c1ccc(S(=O)(=O)N(C)C)cc1 (centres undefined) | 2% | 0% | 9% | -13 | -1% | 22
COc1cc(OC)c(OC)cc1CCC(C)NC(=O)Cc1ccccc1 (centres undefined) | 11% | 4% | -18% | 4 | . | 15
O=C(/C=C/c1ccco1)NC(=S)Nc1ccccc1O | 18µM* | ? | ? | -6 | 1% | -19
COc1ccc(S(=O)(=O)N2CCOC2CNC(=O)C(=O)NCCc2ccc(OC)c(OC)c2)cc1 (centres undefined) | ? | ? | 16µM* | 10 | 8% | 0
CC(=O)c1ccc(OCc2cc(C(=O)N3CCN4CCCC4C3)no2)cc1 (centres undefined) | ? | -4% | -9% | -2 | 4% | 9
Cc1ccc(S(=O)(=O)N2CCN(c3ncnc4sccc34)CC2)cc1C | 5.8µM* | ? | 5.8µM* | 6 | 7% | -18
Cc1ccc(C(=O)Nc2ccc(Cc3ccncc3)cc2)cc1[N+](=O)[O-] | 21µM* | ? | 21µM* | 2 | 1% | ?
COc1ccc(N2CCOCC2)c(NC(=O)c2cccs2)c1 | ? | -27% | ? | -2 | 2% | -20
O=C(C1CC(=O)N(c2ccc3c(c2)OCCO3)C1)N1CCN(c2ccccc2O)CC1 (centres undefined) | ? | -3% | 21µM* | -10 | 3% | -9
COc1cccc(CNC(=O)CCn2ccc3cc(S(=O)(=O)N4CCC(C)CC4)ccc32)c1 | -25% | -11% | ? | 5 | 4% | ?
CCCCn1c(O)c(/C=C/C=C/C=Nc2ccccc2)sc1=S | 15µM* | 6% | 12µM* | 12 | 8% | -7
Cn1nc(C(F)(F)F)c(C(=O)Nc2ccc(F)cc2F)c1Oc1cccc(Cl)c1 | ? | -1% | ? | 5 | -1% | -2
COc1ccc(C(C[N+](=O)[O-])c2c(C)[nH]c3ccccc23)cc1OC (centres undefined) | ? | 0% | ? | 12 | 3% | ?
CCOC(=O)c1c(-c2ccccc2)csc1NC(=O)c1ccc(S(=O)(=O)N2CCOCC2)cc1 | 10µM* | ? | 5.8µM* | -11 | 0% | 0
O=C(O)c1ccccc1C(=O)Nc1ccc(Nc2ccc([N+](=O)[O-])cc2[N+](=O)[O-])cc1 | -17% | 2% | -3% | 13 | . | -12
Cc1nc2ccccc2c(=O)n1NC(=O)Cc1ccc([N+](=O)[O-])cc1 | -4% | ? | 3% | 14 | 4% | 29
